Values joined by “and” are separate entries in the source; they are usually repeats but may differ in a detail not shown here. Equal entries are not always repeated. For some assays here: Results with a measured potency or affinity are listed apart. Active and inactive are the calls of the source. Unless noted, the rule behind the calls is not given here.

For orientation: inhibition means the change of the read-out against control, counted positive when it falls. A word on the viability: it is a read-out of living cells in per cent, often relative to untreated cells.

A short description of experiment [1]: blockers of polyQ-driven CASP3 activation – cell-based (AID 1583). To be noted: polyglutamine-induced caspase-3 activation, cell assay; stronger effect = higher value;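 tested at 10 µM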.
The nature of experiment [2]: yeast 75Q aggregation reduction – 75Q-TubU reporter (AID 1593). Conditions: Yeast 75Q polyglutamine aggregation reporter.
The nature of experiment [3]: restoration of touch response, mutant HTT neurons – whole organism, C. elegans mechanosensory neurons, N-terminal huntingtin (AID 1599). To be noted: C. elegans polyQ-huntingtin mechanosensory neurons, stronger effect = higher value.
Experiment [4] in a line: blockers of cytochrome c efflux from mitochondria – biochemical, purified mitochondria (AID 1603).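 Note: mouse liver mitochondria challenged with calcium chloride; signal normalized to the plate average as 100%.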 To be noted: stronger effect = lower value.
Experiment [5] in a line: polyglutamine aggregate formation blockers (AID 1604). Conditions: polyglutamine-induced protein aggregation inhibition assay; stronger effect = higher value; tested at 2.5 µM.
The nature of experiment [6]: glutamate transport activators, MN-1 cells, MN-1 cell line (AID 1612).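 Note: tested at 1 µM final; 0% = mean of DMSO vehicle wells on each plate; positive means more glutamate uptake than control and negative means less.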 To be noted: MN-1 motor neuron cells, stronger effect = higher value.
Experiment [7] can be described thus: GFP-Q80 aggregate reduction, neuronal-like cells, cell-based, NGF-treated PC12, GFPQ80 (AID 1614).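 Note: lower means fewer inclusions and 0 means no inclusions at all.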 Conditions: PC12 NGF-treated GFP-polyQ80 inclusion reduction.
Experiment [8] can be described thus: 75Q-TubH aggregate inhibition, S. cerevisiae, yeast (AID 1616). Conditions: S. cerevisiae 75Q-TubH polyglutamine aggregation suppression; stronger effect = higher value.
A short description of experiment [9]: compounds altering circadian rhythm period length – cell-based, LOPAC library, luminescence reporter (AID 2774).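 Note: values are relative to mean of DMSO wells on each plate.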 Conditions: circadian reporter cells, at 7 µM, actives lie on both sides.
The nature of experiment [10]: P. berghei load reduction in hepatocytes – cell-based, HepG2, luciferase luminescence, HepG2 viability, primary screen (AID 624349; in the data active = parasite load remaining mostly below about 12%, no sharp cut-off; inactive = mostly above about 10%;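 note: 100% = mean of DMSO negative control wells on the same plate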). To be noted: P. berghei liver stage in HepG2, luciferase luminescence, concentration not given here; parasite load remaining: stronger effect = lower value; viability: measured here: HepG2 viability without parasites.
For experiment [11], the system named is Hepatitis C virus NS3 helicase. Briefly: blockers of NS3h binding to ssDNA – biochemical, fluorescence polarization, LOPAC1280 library, primary screen (AID 687035; in the data active = inhibition above about 37%). Conditions: Purified HCV NS3 helicase, Cy5-dT15 ssDNA binding fluorescence polarization; stronger effect = higher value; concentration not given here. A general note: In fluorescence polarisation assays a small probe gives low polarisation when free and higher when bound to something large.

The target in experiment [12] is 6-phosphogluconate dehydrogenase, decarboxylating (Homo sapiens) (UniProt P52209). Briefly: inhibition of human phosphogluconate dehydrogenase – biochemical, recombinant enzyme, NADPH absorbance, primary screen (AID 1159550;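 active = at least 20% inhibition of 6-phosphogluconate dehydrogenase activity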). Conditions: recombinant 6PGD, NADPH absorbance 341 nm; at 10 µM; stronger effect = higher value.
The nature of experiment [13]: EMT-state selective cytotoxicity in co-culture – imaging, PC-3E GFP, TEM4-18 mCherry, primary screen (AID 1345086;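 active = compounds killing one labelled cell type while sparing the other, by normalised counts and ratio limits, not self-fluorescent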;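 for all read-outs here: cells exposed to compound for 72 h before imaging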;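 for red/green cell ratio (normalised): normalised mesenchymal count divided by normalised epithelial count so high means epithelial killing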). Conditions: PC-3E GFP / TEM4-18 mCherry co-culture, imaging cell counts, at 1 µM; for red/green cell ratio (normalised): actives lie on both sides, counts scaled to control wells, 1 = unselective.
The nature of experiment [14]: viability loss with induced miR-34 in A549 – imaging, A549 dox-inducible miR-34, nuclei and caspase counts, primary screen (AID 1347080;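 active = compounds whose cell count with miR-34 switched on is under 0.7 times the count with it off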). To be noted: A549 miR-34 inducible, Hoechst nuclei count, 48 h.
Experiment [15] is described as follows: blockers of cellular phospholipid synthesis – cell-based, LOPAC library, screen 4, primary screen (AID 1347384). Conditions: animal cells, phospholipid biosynthesis inhibition screen; at 10 µM.
Experiment [16] can be described thus: galactose survival enhancers in mitochondrial complex I cybrids – cell-based, galactose medium, ATP luminescence, primary screen (AID 1645843;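 active = z-score of at least 1.8 in each of two replicates, scored against plate mean and spread of sample wells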;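 note: positive z means more ATP and so rescue of galactose-driven cybrid death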). To be noted: complex I mutant cybrid cells, 72 h, stronger effect = higher value.
In experiment [17] the target is NAD(+) hydrolase SARM1 (Homo sapiens) (UniProt Q6SZW1). Briefly: blocking NAD cleavage by SARM1 SAM-TIR – cell lysate, NAD-Glo luminescence (AID 1508614;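 active = compound whose remaining NAD level is above about 45 nM, limit read from the data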;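 note: higher remaining NAD means stronger inhibition of SARM1 NADase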). To be noted: SAM-TIR HEK293T lysate NADase, at 1 µM, stronger effect = higher value.
The target of experiment [18] is Mitogen-activated protein kinase 7 (Homo sapiens) (UniProt Q13164). Nature of the experiment: Gal4-ERK5 driven luciferase induction – cell-based, HTS, primary screen (AID 1508626;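 active = luciferase signal above three times the same-plate solvent-only control wells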;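 note: luciferase driven by Gal4-ERK5 fusion binding five Gal4 sites before minimal TATA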). Conditions: HeLa Gal4-ERK5 transactivation, 18 h, at 5 µM, stronger effect = higher value.
Where [19] appears, read: measured here: epithelial PC-3E GFP cell survival.
[20] abbreviates: measured here: mesenchymal TEM4-18 mCherry cell survival.
Where [21] appears, read: stronger effect = lower value, cell number ratio, induced over uninduced.
[22] abbreviates: measured here: relative caspase fold change +Dox/-Dox.
Where [23] appears, read: measured here: total cells with miR-34 induction, stronger effect = lower value.
The mark [24] stands for this setting: measured here: total cells without miR-34 induction.

Chain of Mitogen-activated protein kinase 7 (Homo sapiens) (Q13164 whole entry, looked up, the tested form may be a part): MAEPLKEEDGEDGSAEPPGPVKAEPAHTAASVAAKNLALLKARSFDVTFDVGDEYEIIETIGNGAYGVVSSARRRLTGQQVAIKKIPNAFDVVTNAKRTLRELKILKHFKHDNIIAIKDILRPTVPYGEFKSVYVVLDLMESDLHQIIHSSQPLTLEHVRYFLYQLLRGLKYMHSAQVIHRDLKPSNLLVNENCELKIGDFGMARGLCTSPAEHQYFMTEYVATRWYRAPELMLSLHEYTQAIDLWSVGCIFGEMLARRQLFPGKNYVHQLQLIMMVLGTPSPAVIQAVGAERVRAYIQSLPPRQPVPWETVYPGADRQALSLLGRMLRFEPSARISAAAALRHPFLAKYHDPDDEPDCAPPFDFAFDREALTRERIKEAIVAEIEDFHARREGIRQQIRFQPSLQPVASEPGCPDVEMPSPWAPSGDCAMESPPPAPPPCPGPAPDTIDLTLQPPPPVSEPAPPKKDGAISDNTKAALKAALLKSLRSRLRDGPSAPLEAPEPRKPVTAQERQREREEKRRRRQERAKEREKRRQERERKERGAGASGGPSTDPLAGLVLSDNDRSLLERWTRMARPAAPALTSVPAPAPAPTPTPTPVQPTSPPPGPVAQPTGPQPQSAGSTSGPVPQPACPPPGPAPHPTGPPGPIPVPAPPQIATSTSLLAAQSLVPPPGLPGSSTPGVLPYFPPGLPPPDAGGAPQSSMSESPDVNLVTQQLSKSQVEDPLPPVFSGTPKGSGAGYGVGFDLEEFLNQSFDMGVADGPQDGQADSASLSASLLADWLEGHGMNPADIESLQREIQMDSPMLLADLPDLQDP
Chain of 6-phosphogluconate dehydrogenase, decarboxylating (Homo sapiens) (P52209 whole entry, looked up): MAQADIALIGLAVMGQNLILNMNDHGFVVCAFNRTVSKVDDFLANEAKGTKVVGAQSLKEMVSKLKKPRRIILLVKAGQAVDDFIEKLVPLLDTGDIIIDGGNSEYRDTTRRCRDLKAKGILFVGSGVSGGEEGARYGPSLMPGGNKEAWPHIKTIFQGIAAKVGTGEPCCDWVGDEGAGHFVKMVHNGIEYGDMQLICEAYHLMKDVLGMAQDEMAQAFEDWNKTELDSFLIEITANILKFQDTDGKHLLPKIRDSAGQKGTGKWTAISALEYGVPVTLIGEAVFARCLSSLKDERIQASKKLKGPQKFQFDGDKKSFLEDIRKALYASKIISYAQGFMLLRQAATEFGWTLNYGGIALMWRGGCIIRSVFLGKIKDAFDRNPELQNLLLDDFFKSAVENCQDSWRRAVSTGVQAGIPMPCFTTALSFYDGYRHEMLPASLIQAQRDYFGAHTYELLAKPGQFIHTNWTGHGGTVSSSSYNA
Chain of NAD(+) hydrolase SARM1 (Homo sapiens) (Q6SZW1 whole entry, looked up, the tested form may be a part): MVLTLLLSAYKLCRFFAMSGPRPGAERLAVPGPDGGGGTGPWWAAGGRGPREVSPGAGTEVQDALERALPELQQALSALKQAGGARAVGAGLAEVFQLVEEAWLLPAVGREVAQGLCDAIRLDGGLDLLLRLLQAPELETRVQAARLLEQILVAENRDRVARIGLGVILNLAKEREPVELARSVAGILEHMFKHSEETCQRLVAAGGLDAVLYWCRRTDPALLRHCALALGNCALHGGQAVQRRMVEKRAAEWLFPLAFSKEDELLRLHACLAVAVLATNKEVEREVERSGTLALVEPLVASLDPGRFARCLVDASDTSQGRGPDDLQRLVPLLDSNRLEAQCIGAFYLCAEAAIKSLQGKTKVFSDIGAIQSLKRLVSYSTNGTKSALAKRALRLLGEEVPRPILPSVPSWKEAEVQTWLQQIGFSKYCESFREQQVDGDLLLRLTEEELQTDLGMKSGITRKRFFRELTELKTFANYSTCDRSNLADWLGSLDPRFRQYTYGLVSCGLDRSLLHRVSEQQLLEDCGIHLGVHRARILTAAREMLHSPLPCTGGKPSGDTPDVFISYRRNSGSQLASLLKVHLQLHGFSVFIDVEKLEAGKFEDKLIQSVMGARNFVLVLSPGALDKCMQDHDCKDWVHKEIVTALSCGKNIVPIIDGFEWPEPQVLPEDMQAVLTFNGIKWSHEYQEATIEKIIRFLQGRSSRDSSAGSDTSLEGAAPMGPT

In the case of `COC(=O)[C@H]1[C@H]2C[C@H]3c4[nH]c5ccccc5c4CCN3C[C@H]2CC[C@@H]1O`, the inhibition in [1] is -11.7%; in experiment [11], 0% (inactive); in experiment [12], -0.247% (inactive). The score in experiment [2] was 2.01. For the same molecule, the rescue above control in experiment [3] was 16.2. The cytochrome c release ratio in experiment [4] came to 1.18. The inhibition of aggregation in [5] was 75.9%. The glutamate uptake change in [6] turned out to be 41.8%. Also, the inclusion score in experiment [7] amounted to 2. In addition, the aggregation suppression score in [8] worked out at 1.4. Moreover, the period change in [9] is 0.015 h (inactive). Also, the parasite load remaining in experiment [10] was 79.9% (inactive) and 65.8% (inactive). For the same molecule, the viability in experiment [10] is 101% and 78.6%. The red/green cell ratio (normalised) in [13] is 1.04 (inactive). Besides, the results for the normalised cell number in experiment [13] (setting [19]) and in [13] (setting [20]) were 0.93 and 0.97, respectively. For the same molecule, the fold change in experiment [14] (setting [21]) was 0.977 (inactive) and 0.857 (inactive); in experiment [14] (setting [22]), 0.889 and 1.48. For the same molecule, the cell count in [14] (setting [23]) was 10000 and 9150; in experiment [14] (setting [24]), 10300 and 10700. For the same molecule, the outcome in [15] was inactive. For the same molecule, the z-score in experiment [16] is 0.115 (inactive).
On to `Oc1cc(O)c2c(c1)O[C@H](c1ccc(O)c(O)c1)[C@@H](O)C2`, for which the results for the inhibition in experiment [1], in experiment [11] and in experiment [12] were 23.8%, 0% (inactive) and 13.7% (inactive), respectively. Besides, in experiment [2], the score turned out to be 1.24. Besides, the rescue above control in experiment [3] is -5.75. For the same molecule, in [4], the cytochrome c release ratio is 0.5. In experiment [5], this molecule yielded an inhibition of aggregation of 63.2%. This molecule had a glutamate uptake change in experiment [6] of 14.1%. This molecule also gave an inclusion score in experiment [7] of 2. Also, the aggregation suppression score in experiment [8] came out at 1.05. In addition, in [9], the period change was 0.07 h (inactive). Also, in [10], the parasite load remaining is 116% (inactive). The viability in experiment [10] amounted to 105%. Further, the red/green cell ratio (normalised) in [13] is 1.12 (inactive). Also, the values for the normalised cell number in experiment [13] (setting [19]) and in experiment [13] (setting [20]) were 1.02 and 1.15, respectively. The fold change in experiment [14] (setting [21]) was 0.974 (inactive) and 0.863 (inactive) and 0.997 (inactive); in [14] (setting [22]), 2.1 and 1.09 and 0.901. Moreover, the cell count in experiment [14] (setting [23]) was 10300 and 8130 and 5640; in experiment [14] (setting [24]), 10500 and 9420 and 5660. Also, the call in [15] was inactive. Besides, the remaining NAD in [17] was 10 nM (inactive). The luciferase signal in experiment [18] was 24 AU (inactive). Moreover, the z-score in [16] was -0.355 (inactive).
For the molecule `NC1(C(=O)O)CC1`, the period change in experiment [9] was -0.01 h (inactive). Further, the inhibition is -2% (inactive) in experiment [11] and -3.72% (inactive) in experiment [12]. For the same molecule, in experiment [13], the red/green cell ratio (normalised) was 0.8 (inactive). In addition, the normalised cell number in experiment [13] (setting [19]) is 1.07; in experiment [13] (setting [20]), 0.86. The fold change was 0.945 (inactive) in experiment [14] (setting [21]) and 1.33 in experiment [14] (setting [22]). For the same molecule, the values for the cell count in [14] (setting [23]) and in [14] (setting [24]) were 9670 and 10200, respectively. Further, the molecule was called inactive in [15]. Further, the luciferase signal in experiment [18] was 60 AU (inactive). In addition, in experiment [16], the z-score is 0.575 (inactive).
As for `O=c1cc(-c2ccccc2)oc2c(O)c(O)ccc12`, the inhibition is 17.3% in experiment [1] and -53.2% (inactive) in experiment [12]. The molecule further displayed a score in experiment [2] of 0.23. The rescue above control in experiment [3] was -0.88. For the same molecule, in [4], the cytochrome c release ratio worked out at 0.65. The inhibition of aggregation in experiment [5] is 81.7%. In addition, the glutamate uptake change in experiment [6] came to 0.12%. This molecule registered an inclusion score in experiment [7] of 1.5. This molecule also registered an aggregation suppression score in experiment [8] of 0.00444. In addition, the red/green cell ratio (normalised) in [13] was 0.99 (inactive). The normalised cell number in [13] (setting [19]) amounted to 0.99; in [13] (setting [20]) it was 0.98. Further, the fold change was 1.65 (inactive) in experiment [14] (setting [21]) and 0.979 in experiment [14] (setting [22]). The cell count in experiment [14] (setting [23]) is 3960; in [14] (setting [24]) it was 2390. In addition, the call in experiment [15] was inactive. Besides, the luciferase signal in experiment [18] was 32 AU (inactive). Also, the z-score in experiment [16] is -0.44 (inactive).
With `NC(=O)CC[C@H](N)C(=O)O`, the period change in experiment [9] was -0.065 h (inactive). Also, the inhibition in experiment [11] is -3% (inactive); in experiment [12], -0.19% (inactive). Moreover, the red/green cell ratio (normalised) in [13] is 0.89 (inactive) and 1.18 (inactive). The normalised cell number in experiment [13] (setting [19]) was 1.22 and 0.97; in experiment [13] (setting [20]), 1.08 and 1.13. The fold change is 0.981 (inactive) and 0.937 (inactive) in experiment [14] (setting [21]); 0.852 and 0.867 in experiment [14] (setting [22]). Besides, the cell count in experiment [14] (setting [23]) was 10400 and 8420; in experiment [14] (setting [24]) it was 10600 and 8990. Further, the molecule was classed as inactive in experiment [15]. In addition, the remaining NAD in experiment [17] is 10 nM (inactive). For the same molecule, in [18], the luciferase signal is 40 AU (inactive). Further, the z-score in experiment [16] was 0.01 (inactive).

The values are drawn from PubChem BioAssay.
